{
  "source": "paper PMC4336329",
  "about": "(PLoS ONE, 2015)",
  "note": "Among all 310,000 compounds or so, about 14,000 (4.5%) showed an effect of 50% or more. The effect is printed as a negative number. Shown is part of a subset that was picked to be rich in strong results.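 Note: peak tail current of the secondary pulse compared with the same well before compound.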",
  "data": [
    {"target": "human ether-à-go-go-related gene (hERG) potassium channel (human, UniProt Q12809)", "sequence (Q12809 whole entry, looked up)": "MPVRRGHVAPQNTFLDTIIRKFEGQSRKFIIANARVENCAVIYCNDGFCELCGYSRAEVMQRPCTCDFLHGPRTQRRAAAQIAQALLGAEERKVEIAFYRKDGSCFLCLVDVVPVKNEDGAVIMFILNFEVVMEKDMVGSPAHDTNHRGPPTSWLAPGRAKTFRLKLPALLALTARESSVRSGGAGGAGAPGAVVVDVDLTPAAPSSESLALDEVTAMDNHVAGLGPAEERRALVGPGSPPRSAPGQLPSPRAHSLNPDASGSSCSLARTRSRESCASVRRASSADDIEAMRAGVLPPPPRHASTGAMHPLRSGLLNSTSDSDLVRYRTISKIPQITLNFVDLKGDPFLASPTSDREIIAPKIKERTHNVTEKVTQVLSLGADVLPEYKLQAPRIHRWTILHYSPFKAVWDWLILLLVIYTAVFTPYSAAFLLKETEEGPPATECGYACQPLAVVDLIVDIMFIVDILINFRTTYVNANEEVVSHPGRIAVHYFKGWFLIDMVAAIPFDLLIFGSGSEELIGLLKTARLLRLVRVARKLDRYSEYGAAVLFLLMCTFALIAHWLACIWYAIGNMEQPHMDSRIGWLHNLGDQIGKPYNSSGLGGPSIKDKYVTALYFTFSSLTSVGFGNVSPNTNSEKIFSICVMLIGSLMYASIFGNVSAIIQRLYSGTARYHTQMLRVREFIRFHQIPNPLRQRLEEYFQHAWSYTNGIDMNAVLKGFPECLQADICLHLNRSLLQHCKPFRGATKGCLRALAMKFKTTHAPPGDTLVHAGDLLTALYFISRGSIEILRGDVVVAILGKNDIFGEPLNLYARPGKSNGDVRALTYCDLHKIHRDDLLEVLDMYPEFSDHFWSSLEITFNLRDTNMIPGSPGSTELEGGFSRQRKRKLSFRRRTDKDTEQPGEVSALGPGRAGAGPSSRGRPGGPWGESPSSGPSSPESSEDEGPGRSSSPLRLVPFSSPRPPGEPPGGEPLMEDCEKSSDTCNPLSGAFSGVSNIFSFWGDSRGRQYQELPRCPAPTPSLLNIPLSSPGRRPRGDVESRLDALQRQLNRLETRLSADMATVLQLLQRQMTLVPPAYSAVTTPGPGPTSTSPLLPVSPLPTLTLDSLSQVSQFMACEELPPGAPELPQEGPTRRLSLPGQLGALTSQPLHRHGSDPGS", "assay": "primary screen, population patch clamp on CHO cells stably expressing hERG; higher = less effect of the substance", "units": {"hERG current change (%, negative = inhibition) at 10uM": "%"}, "values": [
      {"compound": "COc1cc(Br)c(CNCCc2ccc3c(c2)OCO3)cc1OC", "hERG current change (%, negative = inhibition) at 10uM": -32},
      {"compound": "COc1ccc(N2CCN(C(=O)CSc3ncnc4c3cnn4-c3ccccc3C)CC2)cc1", "hERG current change (%, negative = inhibition) at 10uM": 10.8},
      {"compound": "Cc1ccc(OCC(=O)N(Cc2ccco2)C2CCS(=O)(=O)C2)cc1C", "note": "(stereo not shown)", "hERG current change (%, negative = inhibition) at 10uM": -38.8},
      {"compound": "O=C(CNC(=O)OCc1ccccc1)NCC(=O)Nc1ccc(Br)cc1C(=O)c1ccccc1", "hERG current change (%, negative = inhibition) at 10uM": -56},
      {"compound": "Cc1nn(C2CCS(=O)(=O)C2)c(Cl)c1/C=C/C(=O)OCC(=O)Nc1ccc2c(c1)OCO2", "note": "(stereo not shown)", "hERG current change (%, negative = inhibition) at 10uM": 7.01},
      {"compound": "Br.CCCn1c(=N)n(CC(=O)c2ccc([N+](=O)[O-])cc2)c2ccccc21", "hERG current change (%, negative = inhibition) at 10uM": -78.5},
      {"compound": "CCOC(=O)N1CCN(C(=O)CS(=O)(=O)Cc2nc(-c3ccccc3F)oc2C)CC1", "hERG current change (%, negative = inhibition) at 10uM": -13.6},
      {"compound": "CCc1nnc(NC(=O)CN2CCN(Cc3ccc(C)cc3)CC2)s1", "hERG current change (%, negative = inhibition) at 10uM": -57.6},
      {"compound": "O=c1c2[nH]c3ccccc3c2ncn1CCCn1ccnc1", "hERG current change (%, negative = inhibition) at 10uM": -41.8},
      {"compound": "CCN(Cc1ccncc1)Cc1cn[nH]c1-c1ccc(OC)cc1F", "hERG current change (%, negative = inhibition) at 10uM": -3.13},
      {"compound": "CC(=O)c1cc(CN2C(=O)CCC2=O)cs1", "hERG current change (%, negative = inhibition) at 10uM": 5.27},
      {"compound": "COc1cccc(NC(=S)N(CCN(C)C)Cc2cccs2)c1", "hERG current change (%, negative = inhibition) at 10uM": -10.5},
      {"compound": "CCNc1nc(NCC)nc(N/N=C(\\C)c2ccc(OC)cc2)n1", "hERG current change (%, negative = inhibition) at 10uM": -14.1},
      {"compound": "CN(C)CCCNC(=O)c1ccc(Cl)c(S(=O)(=O)N2CCCCCC2)c1.Cl", "hERG current change (%, negative = inhibition) at 10uM": -72.4},
      {"compound": "COc1ccc(N=NC2=C(O)CC(C)(C)CC2=O)cc1", "hERG current change (%, negative = inhibition) at 10uM": -9.39},
      {"compound": "O=C(NCc1nc2ccccc2[nH]1)C1=C[C@@H](c2ccccc2)C[C@@H](OCCCCO)O1", "hERG current change (%, negative = inhibition) at 10uM": -46.5},
      {"compound": "O=[N+]([O-])/C(C(Cl)=C(Cl)Cl)=C(/NC1CC1)Sc1ccccc1", "hERG current change (%, negative = inhibition) at 10uM": 7.59},
      {"compound": "COC(=O)c1cccc(-n2nnnc2SCC(=O)Nc2nc3c(s2)CCCC3)c1", "hERG current change (%, negative = inhibition) at 10uM": -0.926},
      {"compound": "Cc1ccc(NC(=O)COc2cccc(-n3cnnn3)c2)cc1[N+](=O)[O-]", "hERG current change (%, negative = inhibition) at 10uM": -0.307},
      {"compound": "O=C(CSc1ccccn1)Nc1ccc(Cl)c([N+](=O)[O-])c1", "hERG current change (%, negative = inhibition) at 10uM": -19.6},
      {"compound": "N#C/C(=C\\c1ccc(F)cc1)C(=O)Nc1ccccn1", "hERG current change (%, negative = inhibition) at 10uM": 2.68},
      {"compound": "Cc1ccc(NC(=O)c2cc([N+](=O)[O-])ccc2N2CCOCC2)cc1S(=O)(=O)N(C)C", "hERG current change (%, negative = inhibition) at 10uM": -52.8},
      {"compound": "Br.Cc1nc2ncccn2c1-c1csc(Nc2ccc(S(N)(=O)=O)cc2)n1", "hERG current change (%, negative = inhibition) at 10uM": 0.703},
      {"compound": "O=C(CSc1nc2cccnc2n1Cc1ccccc1)N1CCCC1", "hERG current change (%, negative = inhibition) at 10uM": -63.7},
      {"compound": "Cc1nnc(SCc2ccc(F)cc2)n1NC/C=C/c1ccccc1", "hERG current change (%, negative = inhibition) at 10uM": -18.6},
      {"compound": "COc1ccc(CNC(=O)c2c(C)cc(=O)oc2C)cc1", "hERG current change (%, negative = inhibition) at 10uM": -26.8},
      {"compound": "CSCCC(NC(=O)c1ccc(Cl)cc1Cl)C(=O)OC(C)C(=O)NCc1ccco1", "note": "(stereo not shown)", "hERG current change (%, negative = inhibition) at 10uM": -51.8},
      {"compound": "CC1CCCN(CCCNC(=O)c2ccc(CS(=O)(=O)c3c(Cl)cccc3Cl)o2)C1", "note": "(stereo not shown)", "hERG current change (%, negative = inhibition) at 10uM": -44.8},
      {"compound": "CC(C)(c1ccccc1)c1ccc(OCC(O)CN2CCCC2)cc1.Cl", "note": "(stereo not shown)", "hERG current change (%, negative = inhibition) at 10uM": -60.3},
      {"compound": "Cc1ccc(N2C(=O)CC(C)CC2=O)cc1", "hERG current change (%, negative = inhibition) at 10uM": 21.2},
      {"compound": "COc1ccc(S(=O)(=O)Cc2ccc(C(=O)O)o2)cc1", "hERG current change (%, negative = inhibition) at 10uM": 21.8},
      {"compound": "COc1cc(NC(=O)CN2CCN(c3ccccc3F)CC2)cc(OC)c1", "hERG current change (%, negative = inhibition) at 10uM": -10.2},
      {"compound": "O=C(CSc1nnc(-c2ccc(S(=O)(=O)N3CCOCC3)cc2)o1)c1ccccc1F", "hERG current change (%, negative = inhibition) at 10uM": 1.84},
      {"compound": "COCCNC(=S)N1CCN(c2cccc(C(F)(F)F)c2)CC1", "hERG current change (%, negative = inhibition) at 10uM": -12.2},
      {"compound": "CCOC(=O)C1CCCN(C(=O)CCn2nnnc2CN2CCOCC2)C1", "note": "(stereo not shown)", "hERG current change (%, negative = inhibition) at 10uM": 18.4},
      {"compound": "CN(C)CCn1cnc2c1c(=O)[nH]c(=O)n2Cc1ccccc1.Cl", "hERG current change (%, negative = inhibition) at 10uM": 27.6},
      {"compound": "Cc1cc(Cl)c(S(=O)(=O)N2CCCCCC2)cc1OCC(=O)NC1CCCCC1", "hERG current change (%, negative = inhibition) at 10uM": -18.6},
      {"compound": "COc1cccc(CN(C(=O)c2cccc(OC)c2)C2CCS(=O)(=O)C2)c1", "note": "(stereo not shown)", "hERG current change (%, negative = inhibition) at 10uM": -7.02},
      {"compound": "O=C(Nc1ccc(S(=O)(=O)Nc2nccs2)cc1)C1CC(=O)N(c2ccc(Cl)cc2)C1", "note": "(stereo not shown)", "hERG current change (%, negative = inhibition) at 10uM": 0.55},
      {"compound": "Cc1ccc(S(=O)(=O)N2CCC(C(=O)NCCCN3CCCC3=O)CC2)cc1C", "hERG current change (%, negative = inhibition) at 10uM": 7.98},
      {"compound": "Cc1cccc(-n2c(SCC(=O)Nc3ccc4c(c3)OCO4)nnc2-c2ccoc2C)c1", "hERG current change (%, negative = inhibition) at 10uM": -0.162},
      {"compound": "NC(=O)c1nsc(C(=O)N(Cc2ccco2)C(C(=O)NCc2ccc(F)cc2)c2ccc(O)cc2)c1N", "note": "(stereo not shown)", "hERG current change (%, negative = inhibition) at 10uM": -43.8},
      {"compound": "CCN1CCN(C(=O)CN(c2cc(OC)ccc2OC)S(C)(=O)=O)CC1", "hERG current change (%, negative = inhibition) at 10uM": 16.2},
      {"compound": "COc1ccc2nc(NC(=O)c3cccs3)sc2c1", "hERG current change (%, negative = inhibition) at 10uM": 8.71},
      {"compound": "CC(C)=C1C2CCC1C1C(=O)N(c3nccs3)C(=O)C21", "note": "(stereo not shown)", "hERG current change (%, negative = inhibition) at 10uM": 33},
      {"compound": "Br.CCCc1nnc2n1N=C(c1ccc([N+](=O)[O-])cc1)CS2", "hERG current change (%, negative = inhibition) at 10uM": -38.6},
      {"compound": "Cc1ccc(S(=O)(=O)N(C)Cc2cc3ccccc3[nH]c2=O)cc1", "hERG current change (%, negative = inhibition) at 10uM": -15.7},
      {"compound": "COC(=O)c1nn(-c2c(C)n(C)n(-c3ccccc3)c2=O)cc1O", "hERG current change (%, negative = inhibition) at 10uM": 5.84},
      {"compound": "CC[C@@]12C(=O)N(c3cccc(F)c3)C(=O)N1[C@H](c1cccc(C)c1)[C@@H]1C(=O)N(Cc3ccccc3)C(=O)[C@@H]12", "hERG current change (%, negative = inhibition) at 10uM": 0.427},
      {"compound": "Cc1ccccc1CSc1nnc(-c2ccccn2)n1C", "hERG current change (%, negative = inhibition) at 10uM": -1.96},
      {"compound": "CC(=O)n1cc(/C=C2/N=C(c3ccccc3)OC2=O)c2ccccc21", "hERG current change (%, negative = inhibition) at 10uM": 7.37},
      {"compound": "CCCCCN1C=CC=C/C1=C\\C=C(C#N)C#N", "hERG current change (%, negative = inhibition) at 10uM": -70.9},
      {"compound": "CCOc1ccc2nc(Cl)c(C3CC(c4ccco4)=NN3S(C)(=O)=O)cc2c1", "note": "(stereo not shown)", "hERG current change (%, negative = inhibition) at 10uM": -41.1},
      {"compound": "Cc1ccccc1COC(=O)c1cc([N+](=O)[O-])ccc1N1CCOCC1", "hERG current change (%, negative = inhibition) at 10uM": -18.8},
      {"compound": "Cc1ccc(-c2nnc(OCc3nc4ccccc4n3C)c3ccccc23)cc1", "hERG current change (%, negative = inhibition) at 10uM": -12},
      {"compound": "COCCNC(=O)CN1C2CCC1CC(O)(c1cccnc1)C2", "note": "(stereo not shown)", "hERG current change (%, negative = inhibition) at 10uM": 0.682},
      {"compound": "CN(Cc1ccccn1)C(=O)C1CCC(=O)N(CCc2ccc(Cl)cc2)C1", "note": "(stereo not shown)", "hERG current change (%, negative = inhibition) at 10uM": -53.1},
      {"compound": "CSc1ccc(CN2CCCC(CO)(Cc3ccccc3)C2)cc1", "note": "(stereo not shown)", "hERG current change (%, negative = inhibition) at 10uM": -60.7}
    ]}
  ]
}
